PubChem BioAssay (NCI)
About 83,000 compounds went through this panel and 20% of them were active in at least one assay; those are over-represented in the sample as a whole.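 Values shown are percent growth following 48 h exposure of cells in 96-well plates to a single concentration of compound; below 10 was considered active.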 Unmarked numbers belong to inactive results. Active and inactive are the calls of the source.

The compounds below were run on HL-60(TB) leukemia (assay: NCI-60 one-dose screen, 48 h (100 = growth as untreated, 0 = no growth, -100 = all killed)). Conditions: 10 µM unless noted.

Compound | growth
COc1ccc(C2=NN(C(=O)COc3ccc(Cl)cc3)C(O)(c3cc(F)c(Cl)cc3Cl)C2)cc1OC (stereo not given) | -42.2% (active)
CC(=O)c1cc2c(N)c(C(=O)Nc3cccc(F)c3C)sc2nc1C | 57.1%
COc1cccc(C(=O)OCCn2nc3c4c(cccc42)C(=O)c2ccccc2-3)c1O | 0.071% (active)
COc1cc(C(=O)/C=C/c2c(-c3ccc(F)cc3)nc3sccn23)cc(OC)c1OC | 32%
CCCC(C)(C)COC(=O)c1cccc(N)c1 | 57.8%
O=Nc1c(-c2c(O)[nH]c3cc(Br)ccc23)[nH]c2ccccc12 | -51.3% (active)
COC(CC(F)F)c1cn(S(=O)(=O)c2ccc(C)cc2)c2ccccc12 (stereo not given) | 8.92% (active)
O=C(CN1C(=O)/C(=C/c2ccc(Cl)cc2)SC1=S)NCCCN1CCOCC1 | 98.7%
N#CCCN(CCCN1CCOCC1)CN1C(=O)c2ccccc2C1=O | 83.2%
CC1=CC(=O)OC1C/C=C(\C)CCC1[C@@]2(C)CCC[C@@](C)(C(=O)O)C2CC[C@@]1(C)O (stereo not given in full) | 95.8%
CCCCCCCCNc1ncnc2c1ncn2Cc1nnc2c3ccccc3c(Cl)nn12 | 29.2%
CCOC(=O)c1c(C)oc2ncnc(N3CCN(C(=O)COc4ccc(C(C)(C)C)cc4)CC3)c12 | 73.9%
C#CC(F)(F)[C@]1(O)CC[C@H]2[C@@H]3CCC4=CC(=O)CCC4=C3[C@@H](c3ccc(C4CC4)cc3)C[C@@]21C | -61.1% (active)
COc1ccc(C(=O)CSc2nc(-c3cc(OC)ccc3OC)cc(-c3ccc(Cl)cc3)c2C#N)cc1 | 106%
Fc1ccc(-c2nc(-c3nc4ncccc4[nH]3)cc3c2[nH]c2ccccc23)cc1F | 86.4%
COc1ccc(O)c(-c2cc(-c3ccc(Cl)cc3)c(C#N)c(=O)[nH]2)c1 | 65.2%
CCOC(=O)c1cc(C#N)n2ncc3ccccc3c12 | 105%
NC(=S)N/N=C/c1ccc(Cl)cc1 | 103%
COc1ccc(-c2nc3cc(C(=O)NC4CCCCC4)ccc3n2C2CCCCC2)cc1 | 79.1%
CCCCCCCC/C=C\CCCCCCCC(=O)Oc1cccc2cccnc12 | 83.9%
CCNC(=O)Oc1ccc(/C(=C(/CC)Cc2ccccc2)c2ccc(OCCN3CCCC3)cc2)cc1 | 69.2%
COc1ccc(/C=C(\C#N)c2cc3ccccc3n2C(C)=O)cc1 | 83.2%
CCCC(=O)c1cccs1 | 87.9%
Cc1ccc(NC(=O)c2sc3nc(C)c(C(O)c4ccccc4)cc3c2N)cc1 (stereo not given) | -47.5% (active)
Cn1cc(-c2ccc(-c3cn(C)c4ccc(Cl)cc34)[nH]2)c2cc(Cl)ccc21 | -37.8% (active)
